Assay results from PubChem BioAssay (EPA / NIEHS).
Activity calls are given as the source filed them. Rule for the calls: active = hit-call score of the fitted dose curve at least 0.9, where 1 is the maximum; inactive = score below 0.9.

Experiment: CEETOX_H295R_DOC: CeeTox H295R High-throughput Steroidogenesis Assay for DOC (AID 2283439)
Conditions: actives raise or lower the signal
Method: CEETOX_H295R is a cell-based, multiplexed-readout assay that uses H295R, a human adrenal gland cell line, with measurements taken at 48 hours after chemical dosing in a 96-well plate.CEETOX_H295R_DOC is one of 23 assay component(s) measured or calculated from the CEETOX_H295R assay. It is designed to make measurements of hormone induction, a form of inducible reporter, as detected with absorbance signals by HPLC-MS-MS technology.Data from the assay component CEETOX_H295R_DOC was analyzed into 1 assay endpoint. This assay endpoint, CEETOX_H295R_DOC, was analyzed with bidirectional fitting relative to DMSO as the negative control and baseline of activity. Using a type of inducible reporter, gain or loss-of-signal activity using HPLC-MS-MS was used to understand synthesis of 11-Deoxycorticosterone in H295R cell line at 48hr of chemical exposure. To generalize the intended target to other relatable targets, this assay endpoint is annotated to the steroid hormone intended target family, where the subfamily is glucocorticoids.
Cell culture and media preparation procedures were conducted in accordance with OECD Test No. 456 guidelines, with minor modifications. H295R cells (ATCC CRL-2128) were expanded for 5 passages and frozen in batches in liquid nitrogen. Prior to the steroidogenesis assay, H295R cells were thawed and passed at least 4 times. The maximum passage was 10. Cells were maintained in a 1:1 mixture of DMEM/F12 supplemented with 5ml/L ITS+ Premix (BD Bioscience) and 12.5 ml/L Nu-Serum (BD Bioscience). After seeding cells into 96-well plates at 50-60% confluency, cells were allowed to adhere overnight. Prior to chemical testing, culture medium was replaced with 175 uL medium containing 10 uM forskolin to stimulate steroidogenesis for 48 hours. Following prestimulation, forskolin medium was replaced with medium containing test chemical solubilized in DMSO (ensuring a final concentration of 0.1% DMSO). Test chemicals were incubated for 48 hours, then the medium was removed and split into 2 vials containing approximately 75uL each, and stored at -80 C prior to hormone analysis. For steroid quantification, media samples were shipped to OpAns, LLC (Durham, NC) on dry ice, and samples were thawed to room temperature prior to liquid-liquid extraction. Steroid hormones were extracted from media samples using methyl tertbutyl ether (MTBE). An extra derivatization with dansyl chloride was included for estrogen (estrone and estradiol) detection only. Steroid hormones were separated by HPLC, eluted using a reverse phase C18 gradient with electrospray positive ionization, followed by quantification by tandem mass spectrometry (MS/MS). Data were acquired on a MassHunter Workstation Acquisition version B03.01 (Agilent Technologies, Inc.) and processed using MassHunter Quantitative Analysis for QQQ. Accuracy was determined for each hormone analyte from 3 standards to determine upper and lower limits of quantification (ULOQ and LLOQ, respectively) using a 7-point standard curve. Precision and accuracy of the extraction and quantification methods were calculated as the percent relative standard deviation (%RSD) of the spiked standards and percent spiked standard recovered, respectively. […] Test medium was removed following chemical exposure, and cell viability was evaluated in the same wells by MTT. MTT procedures were as follows: after removal of test medium, 500 uL of 0.5 mg/ml of 3-[4,5-dimethylthiazol-2-y]2,5-diphenyltetrazoliumbromide solution was added to the cells. Following a 4-hour incubation at 37 C and 5% CO2 to allow formazan-crystal formation, the MTT solution was removed and blue formazan salt crystals were solubilized using 500uL anhydrous isopropanol with shaking for 20 minutes. Absorbance was read at 570 and 650nm using a Packard Fusion microplate reader. Background correction of absorbance units was used to determine percent change relative to controls. […]

SMILES | AC50 | outcome
C[C@]12CC[C@@H](O)C[C@@H]1CC[C@@H]1[C@@H]2CC[C@]2(C)C(=O)CC[C@@H]12 | 2.64 µM (active) | –
CCCCCCCCCCCCN(C)C | – | inactive
CC(C)(COCC1CO1)COCC1CO1 (centres undefined) | – | inactive
O=[N+]([O-])c1ccc(Nc2ccccc2)cc1 | – | inactive
CCOP(=O)(OCC)OC(=CCl)c1ccc(Cl)cc1Cl | 5.48 µM (active) | –
CCC[CH2][Sn]([Cl])([Cl])[CH2]CCC | – | inactive
Oc1cccc(-c2ccccc2)c1 | – | inactive
O=S1OC[C@@H]2[C@H](CO1)[C@]1(Cl)C(Cl)=C(Cl)[C@@]2(Cl)C1(Cl)Cl (some centres undefined) | 16.3 µM (active) | –
Cc1cc(C(C)(C)c2ccc(O)c(C)c2)ccc1O | 2.91 µM (active) | –
Cc1cc(Cl)ccc1O | – | inactive
OC(Cc1ccccc1Cl)(Cn1[nH]cnc1=S)C1(Cl)CC1 (centres undefined) | – | inactive
CCOCn1c(-c2ccc(Cl)cc2)c(C#N)c(Br)c1C(F)(F)F | – | inactive
COC(=O)Nc1cccc(OC(=O)Nc2cccc(C)c2)c1 | 19.8 µM (active) | –
Cc1ccccc1OP(=O)(Oc1ccccc1C)Oc1ccccc1C | – | inactive
CC(C)=CC1C(C(=O)OCc2cccc(Oc3ccccc3)c2)C1(C)C (centres undefined) | – | inactive
COc1ccc(N)cc1 | – | inactive
CCOP(=S)(OCC)O/N=C(\C#N)c1ccccc1 | 40.4 µM (active) | –
CC(C)(C)c1ccccc1O | – | inactive
OC(Cc1ccccc1Cl)(Cn1cncn1)C1(Cl)CC1 (centres undefined) | – | inactive
